This note sets out measurements from the antibiotic and cytotoxicity screens of Wong et al. (2023).

Among all 39,000 compounds or so, about 3,300 (8.5%) were called active. The full list was thinned out, with actives kept by preference.

The subject of this assay is HepG2. Briefly: cytotoxicity call (relative viability < 0.9). Particulars: 10 µM.
Turning to `O=[N+]([O-])c1ncn(Cc2ccccn2)n1`, the cytotoxicity call was “inactive”.
The same measure for `C[C@H]1CN([C@@H](C)CO)C(=O)c2cccc(NS(=O)(=O)c3cn(C)cn3)c2O[C@@H]1CN(C)Cc1ccc(C(=O)O)cc1`: “inactive”; for `Cc1ccccc1-c1ccc2c(c1)O[C@H](CN(C)C(=O)Nc1ccc(C(F)(F)F)cc1)[C@H](C)CN([C@@H](C)CO)S2(=O)=O`: “active”; for `Cc1cccc2ccccc12`: “inactive”.
The value for `COc1ccccc1CNC(=O)C[C@@H]1C[C@H]2c3cc(NC(=O)Nc4ccc(C(F)(F)F)cc4)ccc3O[C@H]2[C@@H](CO)O1` was “active”.
`Cc1noc(C)c1S(=O)(=O)Nc1cccc2c1O[C@@H](CN(C)S(C)(=O)=O)[C@@H](C)CN([C@H](C)CO)C2=O`: the cytotoxicity call was “inactive”.
The same measure for `C[C@@H]1CN([C@H](C)CO)C(=O)c2cc(NC(=O)Nc3ccc(C(F)(F)F)cc3)ccc2O[C@@H](C)CCCCO[C@H]1CN(C)S(=O)(=O)c1cccs1`: “inactive”.
The same measure for `C[C@H](C(=O)N(C)C[C@@H]1OCc2ccccc2-c2c(n(C)c3ccccc23)C(=O)N([C@H](C)CO)C[C@H]1C)c1ccccc1`: “inactive”; for `CC(C)(C)[S@](=O)N1Cc2cc(C(=O)NCCN3CCCCC3)nc(-c3cccc(-c4ccc(C#N)cc4)c3)c2[C@@H]1CCO`: “inactive”.
The same measure for `CN1C(=O)c2cc(NC(=O)C3CCOCC3)ccc2OC[C@@H]2O[C@@H](CC(=O)NCc3ccc4c(c3)OCO4)CC[C@H]21`: “inactive”; for `C=CC[C@H](CC(=O)NCCO)C(=O)NC[C@@H](OC(=O)[C@@H](CC=C)CC(=O)OC(C)(C)C)c1ccccc1`: “inactive”; for `Cc1ccc(S(=O)(=O)Nc2ccc3c(c2)C(=O)N([C@@H](C)CO)C[C@H](C)[C@@H](CN(C)S(C)(=O)=O)OCCCC[C@@H](C)O3)cc1`: “inactive”.
With `C[C@H]1CN([C@@H](C)CO)C(=O)c2cc(C#CC3(O)CCCC3)cnc2O[C@H]1CN(C)S(=O)(=O)c1cccc(F)c1`, the cytotoxicity call was “inactive”.
The same measure for `COc1ccc(CN(C)C[C@H]2Oc3ccc(NC(=O)Nc4ccc(C(F)(F)F)cc4)cc3CC(=O)N([C@@H](C)CO)C[C@H]2C)cc1`: “active”; for `Cc1cc(C(=O)Nc2cccc3c2O[C@H](CN(C)Cc2ccncc2)[C@@H](C)CN([C@H](C)CO)C3=O)n(C)n1`: “inactive”.
The same measure for `Cc1ccc(S(=O)(=O)Nc2ccc3c(c2)C(=O)N([C@@H](C)CO)C[C@@H](C)[C@@H](CN(C)C(=O)NC2CCCCC2)OCCCC[C@@H](C)O3)cc1`: “inactive”.
The value for `COc1ccc(C(=O)Nc2ccc3c(c2)C(=O)N(C)[C@@H]2CC[C@@H](CC(=O)NCC4CC4)O[C@@H]2CO3)cc1` was “inactive”; that for `Cc1ccccc1S(=O)(=O)N1C[C@H](O)COC[C@@H]2O[C@H](CC(=O)N3CCC(Cc4ccccc4)CC3)CC[C@H]21` was “inactive”; that for `C[C@@H]1CN([C@@H](C)CO)C(=O)c2cc(NC(=O)NC3CCCCC3)ccc2O[C@@H](C)CCCCO[C@H]1CN(C)Cc1ccc(Cl)c(Cl)c1` was “active”.
Regarding `C[C@H](CO)N1C[C@H](C)[C@@H](CN(C)S(=O)(=O)c2cn(C)cn2)Oc2c(NC(=O)Cc3ccccc3)cccc2C1=O`, the cytotoxicity call is “inactive”.
`COc1ccc(S(=O)(=O)N[C@H]2CC[C@@H](CC(=O)N3CCN(c4ccccc4)CC3)O[C@H]2CO)cc1`: the cytotoxicity call is “inactive”.
The same measure for `CC(C)NC(=O)Nc1cccc2c1O[C@@H](CN(C)Cc1ccc(Oc3ccccc3)cc1)[C@@H](C)CN([C@H](C)CO)C2=O`: “inactive”; for `COc1ccc(NC(=O)Nc2ccc3c(c2)C(=O)N([C@H](C)CO)C[C@H](C)[C@@H](CN(C)C(=O)Nc2ccc4c(c2)OCO4)OCCCC[C@H](C)O3)cc1`: “active”; for `CN(CCO)c1ccccn1`: “inactive”.
`C[C@@H]1CCCCO[C@@H](CN(C)Cc2ccc(Cl)c(Cl)c2)[C@H](C)CN([C@H](C)CO)C(=O)c2cc(NS(=O)(=O)c3cccs3)ccc2O1`: the cytotoxicity call was “inactive”.
The same measure for `CN1CCc2c(c3ccccc3n2Cc2ccccc2)C1`: “active”; for `C[C@@H]1CN([C@H](C)CO)C(=O)Cc2cc(NC(=O)Nc3cccc4ccccc34)ccc2O[C@H]1CN(C)Cc1ccc(Oc2ccccc2)cc1`: “inactive”; for `C[C@@H]1CN([C@H](C)CO)C(=O)c2cccc(NC(=O)NC3CCCCC3)c2O[C@@H]1CN(C)Cc1ccc(Cl)c(Cl)c1`: “inactive”.
The same measure for `C[C@@H]1CN([C@@H](C)CO)C(=O)c2cc(NC(=O)Nc3ccc(F)cc3)ccc2O[C@@H]1CN(C)CC1CCCCC1`: “inactive”; for `C[C@@H]1CN([C@@H](C)CO)C(=O)Cc2cc(NC(=O)NC3CCCCC3)ccc2O[C@H]1CN(C)C(=O)Nc1cccc2ccccc12`: “inactive”; for `CC(C)NC(=O)N(C)C[C@H]1Oc2ccc(NS(=O)(=O)c3cccs3)cc2C(=O)N([C@H](C)CO)C[C@H]1C`: “inactive”.
The same measure for `COc1ccc2c3c([nH]c2c1)[C@@H](CO)N(C[C@]13CCN(CC1)Cc1cc(ccc1F)F)C(=O)Nc1ccc(cc1)F`: “inactive”; for `Cc1ccc(S(=O)(=O)Nc2ccc3c(c2)C(=O)N([C@H](C)CO)C[C@@H](C)[C@@H](CN(C)Cc2ccc4c(c2)OCO4)OCCCC[C@@H](C)O3)cc1`: “active”; for `CCCNC(=O)N[C@H]1C=C[C@H](CC(=O)N2CCN(C)CC2)O[C@H]1CO`: “inactive”.
On to `COc1ccc(NC(=O)Nc2cccc3c2O[C@H](CN(C)Cc2ccc(C(F)(F)F)cc2)[C@@H](C)CN([C@@H](C)CO)C3=O)cc1`, for which the cytotoxicity call is “inactive”.
`C[C@H]1CCCCO[C@@H](CN(C)C(=O)Nc2ccc(C(F)(F)F)cc2)[C@@H](C)CN([C@@H](C)CO)C(=O)c2cc(NC(=O)c3ccncc3)ccc2O1`: the cytotoxicity call was “inactive”.
The same measure for `COc1ccccc1C#Cc1ccc2c(c1)O[C@@H](CN(C)Cc1cccnc1)[C@H](C)CN([C@@H](C)CO)S2(=O)=O`: “inactive”; for `CC(C)Cn1c(N)cc(=O)n(C)c1=O`: “inactive”.
The same measure for `O=C(C[C@H]1C[C@H]2c3cc(NC(=O)c4ccc5c(c4)OCO5)ccc3O[C@H]2[C@@H](CO)O1)NCc1ccc(Oc2ccccc2)cc1`: “active”; for `C=C(NC(=O)C(=C)NC(=O)c1csc(C2=NC3c4csc(n4)C4NC(=O)c5csc(n5)C(C(C)(O)C(C)O)NC(=O)C5CSC(=N5)C(=CC)NC(=O)C(C(C)O)NC(=O)c5csc(n5)C3(CC2)NC(=O)C(C)NC(=O)C(=C)NC(=O)C(C)NC(=O)C(C(C)CC)NC2C=Cc3c(C(C)O)cc(nc3C2O)C(=O)OC4C)n1)C(N)=O` (centres undefined): “active”.
Regarding `COc1ccc(CN(C)C[C@@H]2Oc3c(NS(=O)(=O)c4cn(C)cn4)cccc3C(=O)N([C@H](C)CO)C[C@@H]2C)cc1`, the cytotoxicity call was “inactive”.
For `CC(C)CC#Cc1ccc2c(c1)O[C@@H](CN(C)S(=O)(=O)c1ccc(F)cc1)[C@@H](C)CN([C@H](C)CO)S2(=O)=O`, the cytotoxicity call was “inactive”.
For `Nc1nc2c(ncn2COC(CO)CO)c(=O)[nH]1.O`, the cytotoxicity call is “inactive”.
Turning to `C[C@@H]1CCCCO[C@@H](CN(C)CC2CCCCC2)[C@@H](C)CN([C@@H](C)CO)C(=O)c2cc(NC(=O)Nc3ccc4c(c3)OCO4)ccc2O1`, the cytotoxicity call is “active”.
The same measure for `C[C@H]1CN([C@@H](C)CO)C(=O)c2cc(NC(=O)c3ccncc3)ccc2O[C@H]1CN(C)Cc1ccc(Oc2ccccc2)cc1`: “inactive”.
The value for `C[C@@H]1CN([C@H](C)CO)C(=O)c2cc(NC(=O)Nc3ccccc3)ccc2O[C@@H](C)CCCCO[C@@H]1CN(C)Cc1ccc2c(c1)OCO2` was “inactive”; that for `O=C(C[C@H]1CC[C@@H]2[C@H](COC[C@@H](O)CN2S(=O)(=O)c2ccc(Cl)cc2)O1)N[C@H]1CCN(Cc2ccccc2)C1` was “inactive”.
